# The supplement of paper PMC9694430
# Key:
# Assay in all cases: thermal shift delta Tm vs DMSO control; higher = stronger stabilization (binding)
# Settings in all cases: 12.5 µM; protein concentration 2 µM
# LOC_OS02G45750-cb003 = system: LOC_OS02G45750-cb003
# Method in brief: (§1)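 Rice kinase domain constructs were expressed in E. coli, purified, and tested by differential scanning fluorimetry with compound added in DMSO. Each well of a 96-well plate held 19.5 μl of 2 μM kinase in 100 mM potassium phosphate pH 7.5, 150 mM NaCl, 10% glycerol and 5 × SYPRO Orange, and fluorescence was read from 25°C to 95°C at 0.05°C/s. The melting temperature shift is the mean of triplicates, taken against protein with DMSO alone after Boltzmann fitting.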
# LOC_OS02G54510-cb004 = system: LOC_OS02G54510-cb004
# Method in brief: as §1
# LOC_OS03G04050-cb001 = system: LOC_OS03G04050-cb001
# Method in brief: as §1
# LOC_OS03G12390-cb001 = system: LOC_OS03G12390-cb001
# Method in brief: as §1
# LOC_OS03G27990-cb004 = system: LOC_OS03G27990-cb004
# Method in brief: as §1
# LOC_OS03G50450-cb001 = system: LOC_OS03G50450-cb001
# Method in brief: as §1
# LOC_OS03G50810-cb003 = system: LOC_OS03G50810-cb003
# Method in brief: as §1
# LOC_OS04G35114-cb001 = system: LOC_OS04G35114-cb001
# Method in brief: as §1
# LOC_OS04G38480-cb003 = system: T1, LOC_OS04G38480-cb003
# T1 sequence (whole entry): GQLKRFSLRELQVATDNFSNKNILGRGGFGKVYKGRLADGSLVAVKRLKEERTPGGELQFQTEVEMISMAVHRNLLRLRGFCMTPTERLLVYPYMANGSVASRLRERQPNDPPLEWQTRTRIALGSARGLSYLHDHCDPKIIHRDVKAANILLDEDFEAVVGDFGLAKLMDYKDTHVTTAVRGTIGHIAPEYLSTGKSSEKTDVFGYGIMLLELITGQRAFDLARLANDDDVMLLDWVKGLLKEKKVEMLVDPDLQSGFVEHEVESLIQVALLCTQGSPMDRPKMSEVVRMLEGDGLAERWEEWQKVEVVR
# Method in brief: as §1
# LOC_OS04G41100-cb001 = system: T2, LOC_OS04G41100-cb001
# T2 sequence (whole entry): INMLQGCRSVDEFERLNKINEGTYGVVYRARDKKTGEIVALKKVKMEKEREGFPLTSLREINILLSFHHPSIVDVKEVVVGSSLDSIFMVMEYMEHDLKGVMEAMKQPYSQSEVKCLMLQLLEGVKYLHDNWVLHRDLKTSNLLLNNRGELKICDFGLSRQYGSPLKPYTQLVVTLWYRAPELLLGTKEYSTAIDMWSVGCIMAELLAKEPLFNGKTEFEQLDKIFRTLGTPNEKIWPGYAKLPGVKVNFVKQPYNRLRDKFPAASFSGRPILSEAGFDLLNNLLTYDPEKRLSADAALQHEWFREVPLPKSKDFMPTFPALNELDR
# Method in brief: as §1
# LOC_OS04G57630-cb004 = system: LOC_OS04G57630-cb004
# Method in brief: as §1
# LOC_OS05G07850-cb002 = system: LOC_OS05G07850-cb002
# Method in brief: as §1
# LOC_OS05G16824-cb004 = system: LOC_OS05G16824-cb004
# Method in brief: as §1
# LOC_OS05G28520-cb001 = system: LOC_OS05G28520-cb001
# Method in brief: as §1
# LOC_OS05G30820-cb001 = system: LOC_OS05G30820-cb001
# Method in brief: as §1
# LOC_OS05G43570-cb004 = system: LOC_OS05G43570-cb004
# Method in brief: as §1
# LOC_OS06G16330-cb003 = system: LOC_OS06G16330-cb003
# LOC_OS06G16330-cb003, sequence (as listed by the source): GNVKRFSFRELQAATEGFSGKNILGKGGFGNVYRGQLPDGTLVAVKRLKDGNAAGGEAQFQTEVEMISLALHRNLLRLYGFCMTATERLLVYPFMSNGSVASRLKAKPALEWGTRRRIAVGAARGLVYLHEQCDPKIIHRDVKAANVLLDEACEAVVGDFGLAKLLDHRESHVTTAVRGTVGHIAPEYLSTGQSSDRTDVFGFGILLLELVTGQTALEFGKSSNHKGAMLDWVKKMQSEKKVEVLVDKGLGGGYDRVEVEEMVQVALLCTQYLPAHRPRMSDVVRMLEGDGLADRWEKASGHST
# Method in brief: as §1
# LOC_OS06G22820-cb001 = system: T3, LOC_OS06G22820-cb001
# T3 sequence (whole entry): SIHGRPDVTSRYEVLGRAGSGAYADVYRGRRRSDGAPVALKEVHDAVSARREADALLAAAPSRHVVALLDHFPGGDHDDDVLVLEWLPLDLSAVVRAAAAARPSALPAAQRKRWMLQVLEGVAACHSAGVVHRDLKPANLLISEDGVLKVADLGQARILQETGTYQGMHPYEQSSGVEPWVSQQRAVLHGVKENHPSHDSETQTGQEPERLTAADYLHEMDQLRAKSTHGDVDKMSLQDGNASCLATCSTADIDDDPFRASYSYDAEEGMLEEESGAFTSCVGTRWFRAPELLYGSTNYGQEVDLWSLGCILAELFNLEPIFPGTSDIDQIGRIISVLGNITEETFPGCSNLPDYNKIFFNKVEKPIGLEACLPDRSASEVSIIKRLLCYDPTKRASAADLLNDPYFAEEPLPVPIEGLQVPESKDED
# Method in brief: as §1
# LOC_OS07G06570-cb004 = system: LOC_OS07G06570-cb004
# Method in brief: as §1
# LOC_OS07G07230-cb001 = system: LOC_OS07G07230-cb001
# Method in brief: as §1
SMILES,thermal shift delta Tm (LOC_OS02G45750-cb003),thermal shift delta Tm (LOC_OS02G54510-cb004),thermal shift delta Tm (LOC_OS03G04050-cb001),thermal shift delta Tm (LOC_OS03G12390-cb001),thermal shift delta Tm (LOC_OS03G27990-cb004),thermal shift delta Tm (LOC_OS03G50450-cb001),thermal shift delta Tm (LOC_OS03G50810-cb003),thermal shift delta Tm (LOC_OS04G35114-cb001),thermal shift delta Tm (LOC_OS04G38480-cb003),thermal shift delta Tm (LOC_OS04G41100-cb001),thermal shift delta Tm (LOC_OS04G57630-cb004),thermal shift delta Tm (LOC_OS05G07850-cb002),thermal shift delta Tm (LOC_OS05G16824-cb004),thermal shift delta Tm (LOC_OS05G28520-cb001),thermal shift delta Tm (LOC_OS05G30820-cb001),thermal shift delta Tm (LOC_OS05G43570-cb004),thermal shift delta Tm (LOC_OS06G16330-cb003),thermal shift delta Tm (LOC_OS06G22820-cb001),thermal shift delta Tm (LOC_OS07G06570-cb004),thermal shift delta Tm (LOC_OS07G07230-cb001)
C[C@@H]1CN(CC(=O)Nc2ccc3c(c2)Cc2cccc(-c4cc(=O)cc(N5CCOCC5)o4)c2S3)C[C@H](C)O1,0.27 °C,-0.11 °C,0.02 °C,0.37 °C,-0.04 °C,0.03 °C,0.14 °C,0.37 °C,-0.13 °C,0.23 °C,-0.04 °C,0.16 °C,-0.46 °C,-0.13 °C,0.31 °C,0.21 °C,-0.2 °C,0.77 °C,1.02 °C,-0.36 °C
O=C(NC(NC(=S)Nc1ccc(F)c([N+](=O)[O-])c1)C(Cl)(Cl)Cl)C(c1ccccc1)c1ccccc1 (configuration not stated),0.8 °C,1.3 °C,1.21 °C,1.23 °C,0.49 °C,0.84 °C,1.45 °C,1.31 °C,3.23 °C,0.88 °C,1.38 °C,8.68 °C,0.69 °C,1.84 °C,1.61 °C,2.15 °C,0.69 °C,1.79 °C,1.83 °C,0.79 °C
CC(=O)Nc1cccc(-n2c(=O)n(C3CC3)c(=O)c3c(Nc4ccc(I)cc4F)n(C)c(=O)c(C)c32)c1,0.35 °C,-0.04 °C,0.2 °C,-0.13 °C,0.22 °C,0.62 °C,0.43 °C,0.56 °C,0.86 °C,0.62 °C,0.23 °C,0.88 °C,-0.98 °C,0.48 °C,0.42 °C,0.15 °C,-0.52 °C,0.44 °C,0.26 °C,-0.16 °C
Cc1ncc(CO)c(CO)c1O [Pyridoxine],0.81 °C,-0.02 °C,0.53 °C,-0.09 °C,0.25 °C,0.62 °C,0.03 °C,-0.36 °C,0.12 °C,0.24 °C,-0.04 °C,0.43 °C,–,-0.11 °C,0.06 °C,0.36 °C,-0.45 °C,0.67 °C,1.06 °C,0.72 °C
O=C(O)c1cc(O)c2c(c1)[C@@H]([C@H]1c3cc(C(=O)O)cc(O)c3C(=O)c3c(O[C@@H]4O[C@H](CO)[C@@H](O)[C@H](O)[C@H]4O)cccc31)c1cccc(O[C@@H]3O[C@H](CO)[C@@H](O)[C@H](O)[C@H]3O)c1C2=O [Sennoside B],0.1 °C,-0.47 °C,1.23 °C,0.74 °C,0.89 °C,0.17 °C,1.04 °C,0.32 °C,3.9 °C,0.24 °C,-0.43 °C,-1.7 °C,–,2.58 °C,0.73 °C,1.55 °C,-0.98 °C,1.61 °C,4.56 °C,-0.03 °C
CCCCCCCCCC(=O)CC(O)S(=O)(=O)O (configuration not stated) [Sodium Houttuyfonate],0.77 °C,0.52 °C,0.5 °C,0.34 °C,0.41 °C,0.36 °C,0.37 °C,0.65 °C,1.54 °C,0.45 °C,0.61 °C,0.71 °C,-0.1 °C,0.13 °C,0.21 °C,0.52 °C,-8.96 °C,-0.11 °C,0.7 °C,0.34 °C
Cc1nc2c(-c3cnc(N)nc3)nc(N3CCOCC3)nc2n1C(C)C,0.88 °C,0.46 °C,0.51 °C,0.59 °C,0.15 °C,0.73 °C,0.44 °C,1.59 °C,–,–,0.5 °C,2.64 °C,0.17 °C,0.5 °C,0.32 °C,–,–,–,1.35 °C,-0.09 °C
CCc1ccc(/C=C2/SC(=S)NC2=O)cc1,-0.48 °C,0.83 °C,1.24 °C,1.18 °C,0.83 °C,0.26 °C,0.48 °C,1.2 °C,1.19 °C,0.36 °C,0.22 °C,2.65 °C,-3.64 °C,1.2 °C,0.82 °C,1 °C,0.48 °C,1.04 °C,1.65 °C,0.27 °C
Cc1ccc(C(=O)Nc2cccc(C(F)(F)F)c2)cc1Nc1nc(-c2cccnc2)nc2c1cnn2C,0.71 °C,1.84 °C,0.36 °C,1.07 °C,0.25 °C,0.79 °C,0.32 °C,0.29 °C,0.47 °C,0.58 °C,0.31 °C,0.03 °C,-1.61 °C,0.44 °C,0.9 °C,1.18 °C,1.09 °C,0.98 °C,1.07 °C,0.06 °C
COc1cc2ncnc(Nc3cccc(Cl)c3F)c2cc1OC(=O)N1CCN(C)C[C@H]1C,1.31 °C,0.53 °C,0.43 °C,0.01 °C,0.33 °C,0.9 °C,0.48 °C,3.07 °C,1.2 °C,0.24 °C,0.65 °C,9.1 °C,-0.19 °C,0.6 °C,0.5 °C,0.72 °C,2.26 °C,0.6 °C,1.12 °C,0.94 °C
Oc1ccc(-c2nc(-c3ccc(F)cc3)c(-c3ccncc3)[nH]2)cc1,0.9 °C,1.58 °C,0.9 °C,0.88 °C,0.55 °C,0.44 °C,0.55 °C,2.01 °C,1.53 °C,1.35 °C,0.57 °C,1.26 °C,–,1.33 °C,0.88 °C,1.13 °C,0.09 °C,0.97 °C,1.08 °C,0.48 °C
